Screening data (PubChem)
Only some compounds are listed: those with a hit (about 3.2% of all), similar ones and a draw of the others.
CRFBP-R2 agonist: agonists of CRF-BP/CRF-R2 complex, primary screen, cell-based, HEK293, calcium dye fluorescence, uHTS | activation, % at 13.2 µM | CRF-binding protein / CRF receptor 2 complex (human) | calcium dye fluorescence (FLIPR); percent of saturating CRF peptide response | actives 0.46% (n = 350,000);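 active = activation of at least 50%, plus an integration ratio under a set limit after plate pattern correction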
aDG glyco act: activators of alpha-DG glycosylation, primary screen, uHTS, Pro5-aDG cells, AlphaScreen | alpha-DG glycosylation AlphaScreen (IIH6); 0% Pro5, 100% B10-LARGE cell signal | activation, % at 10 µM | actives 0.22% (n = 360,000) | AID 624168, 2012;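 active = activation of at least 8% versus controls, or a plate z-score of at least 8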;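 also: Pro5 are CHO cells carrying HIG-tagged alpha-DG that lacks glycosylation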
FAS-TE inh: FAS thioesterase domain inhibitors, primary screen, biochemical, fluorescence intensity, uHTS; Fatty acid synthase (Homo sapiens), P49327; recombinant FAS-TE, OMFH fluorogenic substrate, fluorescence endpoint; inhibition, % at 15 µM; actives 0.67% (n = 360,000); AID 602261, 2012;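 active = compounds whose normalised, plate-corrected inhibition of enzyme fluorescence in the single-dose primary screen is 50% or more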
CRFBP-R2 block: antagonists of CRF-BP/CRF-R2 complex, primary screen, cell-based, HEK293, calcium dye fluorescence, uHTS. CRF-induced calcium fluorescence. inhibition, % at 11.8 µM. actives 0.59% (n = 350,000);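 active = inhibition of the ligand-induced calcium signal above about 50% at the single tested concentration, limit read from the data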
PfGluPho inh: PfG6PD enzyme inhibitors, primary screen, biochemical, fluorescence intensity, uHTS. actives 0.78% (n = 350,000). glucose-6-phosphate dehydrogenase-6-phosphogluconolactonase (Plasmodium falciparum 3D7). PfGluPho enzyme, NADPH resazurin-diaphorase fluorescence. inhibition, % at 20 µM;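 active = inhibition reaching at least a set limit at 20 µM in the primary screen, cut at about 59% in these data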
Cardio protect: cardioprotection against H2O2-induced cell death, primary screen, uHTS, H9c2 cells, ATPLite luminescence; protection from H2O2 cell death, % at 20 µM; H9c2 cardiomyocytes, H2O2 injury protection, 2 h; actives 0.63% (n = 360,000);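 active = compounds giving at least 50% protection of heart cells from peroxide-induced death in the single-dose screen, raw or plate-pattern-corrected value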
FAS-TE inh conf: FAS thioesterase domain inhibitors, confirmation, biochemical, fluorescence intensity, single concentration. shares compounds with FAS-TE inh. recombinant FAS-TE, OMFH fluorogenic substrate. inhibition, % at 15 µM. actives 45% (n = 2,300). AID 624325, 2012;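 active = compounds inhibiting the enzyme by at least 50% at 15 µM in any one of the replicates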
Large screens that a line does not name were inactive (follow-up assays come after a bar, where shown).

C=CCn1c(SCc2ccc(Br)cc2F)nc2cc(C(=O)O)ccc2c1=O	FAS-TE inh 62 | FAS-TE inh conf 65
O=C(Nc1nc(-c2ccc(S(=O)(=O)N3CCCC3)cc2)cs1)c1ccco1	FAS-TE inh 70 | FAS-TE inh conf 65
CN(Cc1ccccc1)C(=O)c1ccc(NC(=O)Cc2ccc(NC(=O)C3CCN(S(=O)(=O)c4cccc([N+](=O)[O-])c4)CC3)cc2)cc1	FAS-TE inh 68 | FAS-TE inh conf inactive
O=C(Nc1ccc(Nc2ccccc2)cc1)c1ccc(Cl)cc1[N+](=O)[O-]	none
O=C(CC1SC(=O)NC1=O)Oc1ccc(/C=N/NC(=O)c2ccccc2O)cc1 (stereo unspecified)	none
COc1ccc(C2/C(=C(\O)c3cccc(OC)c3)C(=O)C(=O)N2c2ccccn2)cc1 (stereo unspecified)	none
CCOC1=C2[C@@H](CN(S(=O)(=O)c3ccc(C)cc3)[C@H]2c2ccc(Cl)cc2)[C@H]2C(=O)N(c3ccccc3)C(=O)[C@H]2C1	FAS-TE inh 62 (no result: CRFBP-R2 agonist, CRFBP-R2 block, PfGluPho inh) | FAS-TE inh conf inactive
CC(C)(C)C(=O)/C=c1\[nH]c(=O)/c(=C\c2ccc(F)cc2)s1	none
Cc1ccc(S(=O)(=O)N(C(=O)c2ccco2)c2cc3sc(=O)oc3c3ccccc23)cc1	aDG glyco act 6.6, FAS-TE inh 53 | FAS-TE inh conf inactive
Cc1nnc(Sc2cc(NCCCO)c([N+](=O)[O-])c3nonc23)s1	FAS-TE inh 63, PfGluPho inh 77 | FAS-TE inh conf 69
COc1ccc2c(c1)OC[C@H]1[C@H]2N2C(=O)c3ccccc3NC(=O)[C@@]2(C)[C@H]1c1ccccc1	FAS-TE inh 69.8 | FAS-TE inh conf inactive
CCOC(=O)c1cc(-c2ccccc2)nc2c(O)cccc12	none
O=c1c2ccccc2c(C=Nc2ccc(S(=O)(=O)N3CCCCC3)cc2)c(O)n1-c1ccc(Cl)cn1	FAS-TE inh 61.3 | FAS-TE inh conf inactive
O=[N+]([O-])c1ccc(Cl)c(S(=O)(=O)Nc2cccc(-c3ccc(N4CCCC4)nn3)c2)c1	FAS-TE inh 58 | FAS-TE inh conf 66
CC(C)CSc1ncc(-c2cccc(C(F)(F)F)c2)cn1	FAS-TE inh 51 | FAS-TE inh conf 49
CCOC(=O)c1ccccc1NC(=O)COC(=O)c1cc([N+](=O)[O-])ccc1N1CCOCC1	FAS-TE inh 53 | FAS-TE inh conf inactive
O=C(CCn1c(=O)c2ccccc2n(Cc2cccc([N+](=O)[O-])c2)c1=O)N1CCc2ccccc2C1	FAS-TE inh 87 | FAS-TE inh conf 47
Cc1ccc(NC(=O)c2ccc(-n3cncn3)c([N+](=O)[O-])c2)cc1	none
C=CCn1c(SCC(=O)c2ccc(O)c(O)c2)nnc1-c1ccc(OC)cc1	none
O=C(CCS(=O)(=O)c1ccccc1)Nc1cccc2c1C(=O)NC2=O	none
Cc1cc(C)c(C#N)c(SCC(=O)c2ccc(Cl)cc2Cl)n1	FAS-TE inh 71.7 | FAS-TE inh conf 37.3
CCOc1ccc(C(=O)Oc2cc(C)[nH]c(=O)c2[N+](=O)[O-])cc1OCC	none
COc1ccccc1N1CN(S(=O)(=O)c2ccc(C)cc2)c2nc3ccccc3nc21	FAS-TE inh 57 | FAS-TE inh conf inactive
Cc1occc1C(=O)NNC(=O)c1ccccc1Br	none
O=C(/C=C/c1cccc([N+](=O)[O-])c1)NCCSCc1c(Cl)cccc1Cl	FAS-TE inh 65 | FAS-TE inh conf 53
COC(=O)c1ccccc1NS(=O)(=O)c1c(C)noc1C	none
CC(NS(=O)(=O)c1ccc(Br)s1)c1ccccc1 (stereo unspecified)	none
COc1ccc(C(=O)N/C(=C\c2ccc([N+](=O)[O-])cc2)C(=O)NC(CCSC)C(=O)O)cc1 (stereo unspecified)	FAS-TE inh 57 | FAS-TE inh conf 53
CO/N=C(/CN1CCCCC1)c1ccc(Cl)cc1	none
CCOc1ccc(NC(=O)COC(=O)C23CC4CC(CC(C4)C2)C3)c([N+](=O)[O-])c1	none
CCOC1=C2[C@@H](CN(S(=O)(=O)c3ccc(C)cc3)[C@H]2c2cccc3ccccc23)[C@H]2C(=O)N(C3CCCCC3)C(=O)[C@H]2C1	FAS-TE inh 67 (no result: CRFBP-R2 agonist, CRFBP-R2 block, PfGluPho inh) | FAS-TE inh conf inactive
CCOC(=O)C1CCN(C(=O)CCC2CCCC2)CC1	none
CCCCC(CC)C(=O)Nc1cc([N+](=O)[O-])ccc1F (stereo unspecified)	FAS-TE inh 79.3 | FAS-TE inh conf 70.8
O=C(CCC1CCCC1)Nc1cc(Cl)ccc1N1CCOCC1	none
CCOc1ccc(S(=O)(=O)N(C(=O)c2ccco2)c2cc3sc(=O)oc3c3ccccc23)cc1	aDG glyco act 11, FAS-TE inh 51 | FAS-TE inh conf inactive
O=C(CCSc1ccccc1Cl)Nc1cccc([N+](=O)[O-])c1	FAS-TE inh 52 | FAS-TE inh conf inactive
Nc1ccc(O)c2c1C(=O)c1ccccc1C2=O	none
COC(=O)C1=C(C)NC(=O)NC1c1ccc(OC)c(OC)c1 (stereo unspecified)	none
CC1CC(C)CN(C(=O)COC(=O)c2cc([N+](=O)[O-])ccc2N2CCOCC2)C1 (stereo unspecified)	FAS-TE inh 82.9 | FAS-TE inh conf 80.7
COc1ccc2c(c1)C(=O)N1[C@H]3c4cc(C)ccc4OC[C@@H]3[C@H](c3ccccc3)[C@]1(C)C(=O)N2	FAS-TE inh 73.3 | FAS-TE inh conf inactive
COc1ccc([N+](=O)[O-])cc1NC(=O)C1CCCCC1C(=O)O (stereo unspecified)	none
Cc1ccc(S(=O)(=O)Nc2cccc(-c3ccc(N4CCCCCC4)nn3)c2)c(C)c1	FAS-TE inh 59 | FAS-TE inh conf 60
Cc1ccc([N+](=O)[O-])cc1S(=O)(=O)Nc1ccc(-c2ccc(N3CCCC3)nn2)cc1	FAS-TE inh 54 | FAS-TE inh conf 51
CN(C)N1C(N)=C(C#N)C(c2cccc3ccccc23)C2=C1CC(c1ccccc1)CC2=O (stereo unspecified)	FAS-TE inh 65 | FAS-TE inh conf inactive
CCc1ccccc1N1C(=O)C2CC=CCC2C1=O (stereo unspecified)	none
